Screens from PubChem BioAssay.
MITF TRPM1 inh = inhibitors of MITF-dependent TRPM1 promoter reporter, primary screen, cell-based, SK-MEL-5, single point, luciferase | inhibition, % at 12.5 µM | SK-MEL-5 TRPM1 promoter luciferase, 24 h | actives 0.83% (n = 330,000);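 active means mean inhibition across replicates of 60% or more, whatever share of single replicates reaches that level; inconclusive means some that reach 60%, reason not given; inactive means mean inhibition across replicates below 60%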
CF NFkB inh = inhibitors of PAF-induced NF-kB signaling, primary screen, cell-based, GFP fluorescence, uHTS. KKLEB NF-kB-GFP reporter, GFP fluorescence overnight. inhibition, % at 5 µM. AID 588850, 2011. actives 0.86% (n = 360,000);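 active means at least 50% inhibition at 5 µM, scaled per plate between neutral and stimulator controls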;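 further: PAF is a Pseudomonas aeruginosa culture filtrate used as stimulus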
HIF-2a block = HIF-2a reporter inhibitors, primary screen, luminescence, 786-0 RCC cells; actives 0.72% (n = 360,000); 786-0 RCC cells HIF-2a reporter, luciferase luminescence, overnight; AID 624352, 2012; inhibition, % at 18.8 µM;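 active means inhibition of the luminescence signal of 40% or more relative to plate controls, in a single-dose primary screen at 18.75 µM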
KKLEB tox = cytotoxicity in KKLEB CF airway cells, primary screen, cytotoxicity control for CF NF-kB inhibitor project, cell-based, uHTS, fluorescence assay plates; actives 0.36% (n = 360,000); activity change (cytotoxicity), % at 5 µM; KKLEB CF airway cells viability, ATPlite luminescence, overnight; active compounds read low; cells stimulated with P. aeruginosa culture filtrate;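 active means corrected activity change at or below -50% at 5 µM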
ABHD5 PLIN5 PPI = ABHD5-PLIN5 interaction inhibitors, primary screen, cell lysate, split luciferase complementation, luminescence; actives 0.78% (n = 360,000); inhibition, % at 4 µM; AID 602281, 2012; Split G. princeps luciferase complementation, 4 h; Perilipin-5 (Homo sapiens) + 1-acylglycerol-3-phosphate O-acyltransferase ABHD5 (Homo …;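 active means inhibition above the mean inhibition across every tested compound plus 3 SD, cut at about 22% in these data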
Peg3 promoter = Peg3 promoter-driven luciferase inhibitors, primary screen, cell-based, HeLa, luciferase luminescence | HeLa PEG-Prom luciferase reporter, overnight | inhibition, % at 20 µM | actives 1.7% (n = 360,000) | AID 588405, 2011;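 active means inhibition of at least 50% at 20 µM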
ABHD5 PLIN5 conf = ABHD5-PLIN5 interaction inhibitors, confirmation, biochemical, luminescence | shares compounds with ABHD5 PLIN5 PPI | inhibition, % at 4 µM | actives 67% (n = 2,200); in the data active means inhibition above about 23%
HNF4 split-luc = HNF4 dimerization inhibitors, counter-screen for ABHD5-PLIN5 interaction inhibitor project, biochemical, split-luciferase complementation, luminescence; shares compounds with ABHD5 PLIN5 PPI; inhibition, % at 4 µM; actives 77% (n = 2,200);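 active means mean inhibition across replicate wells exceeding the computed hit threshold, cut at about 13% in these data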;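 further: light from luciferase halves that rejoin when HNF4 fusion proteins dimerize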
Target sequence (P41235 whole entry, looked up, the tested form may be a part): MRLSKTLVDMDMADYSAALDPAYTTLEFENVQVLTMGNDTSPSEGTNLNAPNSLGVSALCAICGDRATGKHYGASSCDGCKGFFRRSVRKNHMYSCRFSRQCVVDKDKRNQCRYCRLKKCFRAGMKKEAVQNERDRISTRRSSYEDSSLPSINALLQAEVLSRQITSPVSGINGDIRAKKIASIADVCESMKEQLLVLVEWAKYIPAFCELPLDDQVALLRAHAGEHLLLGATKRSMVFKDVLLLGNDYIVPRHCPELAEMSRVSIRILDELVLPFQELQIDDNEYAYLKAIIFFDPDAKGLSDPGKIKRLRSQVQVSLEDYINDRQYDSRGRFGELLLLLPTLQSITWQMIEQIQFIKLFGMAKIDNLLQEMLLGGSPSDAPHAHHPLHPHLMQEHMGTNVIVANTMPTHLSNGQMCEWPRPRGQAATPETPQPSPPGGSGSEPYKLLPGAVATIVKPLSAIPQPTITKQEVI
Of the large screens only hits and unclear results are named; the others gave an inactive call (follow-up assays come after a bar, where shown); ! = not confirmed by another sample. Most compounds without a hit are left out; they make up all but 3.1% or so of the library.

O=C(CF)N(O)c1ccc(C=Cc2ccccc2)cc1	ABHD5 PLIN5 PPI 36.5 | ABHD5 PLIN5 conf 46.3 | HNF4 split-luc inactive
Clc1cccc(N2Cc3cc(-c4ccccc4)ccc3-n3nncc3C2)c1	ABHD5 PLIN5 PPI 71.7, Peg3 promoter 101.1 (no result: MITF TRPM1 inh) | ABHD5 PLIN5 conf 47.0 | HNF4 split-luc 26.6
CN(C)c1ccc(-[n+]2c(-c3ccccc3)cc(-c3ccccc3)cc2-c2ccccc2)cc1	MITF TRPM1 inh 92.5, ABHD5 PLIN5 PPI 26.4, Peg3 promoter 71.7 | ABHD5 PLIN5 conf inactive | HNF4 split-luc inactive
COc1ccc(N2C(=O)NC(=O)/C(=C\c3ccccc3[N+](=O)[O-])C2=O)cc1	ABHD5 PLIN5 PPI 23.2 | ABHD5 PLIN5 conf 81.2 | HNF4 split-luc 85.3
CC(=NCc1ccc2c(c1)OCO2)c1c(O)n(-c2ccc(C)cc2)c(=O)[nH]c1=O	ABHD5 PLIN5 PPI 98.5 | ABHD5 PLIN5 conf inactive | HNF4 split-luc inactive
O=P1(NCCCn2cc[n+](Cc3nc4ccccc4[nH]3)c2)C=C(c2ccccc2)OC(c2ccccc2)=C1	ABHD5 PLIN5 PPI 26.2 | ABHD5 PLIN5 conf inactive | HNF4 split-luc inactive
CNC(=O)Oc1cc2c(cc1C(C)(C)C)CCC2	none
O=[N+]([O-])/C=C1\NCCN1Cc1ccc(Cl)nc1	none
c1ccc2sc(C3CCNCC3)nc2c1	none
Cn1c(O)c(C=Nc2cccc(C(F)(F)F)c2)c(=O)n(C)c1=O	ABHD5 PLIN5 PPI 24.1 | ABHD5 PLIN5 conf inactive | HNF4 split-luc 13.8
COC(=O)C1=C(c2ccc(OCc3ccccc3)cc2)C[C@@H]2CC[C@H]1N2C(=O)NCc1cccc(C(F)(F)F)c1	none
CCC(c1nnnn1C1CCCC1)N1CCC2(CC1)C(=O)NCN2c1ccccc1 (configuration not stated)	none (no result: MITF TRPM1 inh)
CSc1nc(N)c(N=Nc2ccc([As](=O)(O)O)cc2)c(=O)[nH]1	ABHD5 PLIN5 PPI 66.4 | ABHD5 PLIN5 conf 68.4 | HNF4 split-luc 51.6
C=CCNC(=S)/N=C/c1c(O)[nH]c(=O)[nH]c1=O	ABHD5 PLIN5 PPI 28.3 | ABHD5 PLIN5 conf inactive | HNF4 split-luc inactive
C=C1C(=O)O[C@@H]2C[C@@H](C)[C@H]3C=CC(=O)[C@]3(O)C[C@@H]12	ABHD5 PLIN5 PPI 32.6 | ABHD5 PLIN5 conf 47.4 | HNF4 split-luc 24.2
O=C1NC(=S)NC(=O)C12C(c1ccc(F)cc1)NC(=S)NC2c1ccc(F)cc1 (configuration not stated)	ABHD5 PLIN5 PPI 24.2 | ABHD5 PLIN5 conf 78.9 | HNF4 split-luc 63.1
COc1cccc(N2C(=O)CC(=O)NC2=O)c1	ABHD5 PLIN5 PPI 27.3 | ABHD5 PLIN5 conf inactive | HNF4 split-luc 31.8
O=c1[nH]c(=O)n(CC2CCCO2)c(O)c1/C=C1\C=Nc2ccccc21 (configuration not stated)	ABHD5 PLIN5 PPI 26.6! | ABHD5 PLIN5 conf inactive | HNF4 split-luc 18.0
C#CC[N+]1(C)[C@@H]2CC(OC(=O)C(CO)c3ccccc3)C[C@H]1C(O)C2 (some centres not stated)	none
CCC1C(c2cc(OC)c(OC)c(OC)c2)c2cc3c(cc2OC1N1CCCC1)OCO3 (configuration not stated)	none
NS(=O)(=O)c1ccc(-c2ccc(C=C3C(=O)NC(=O)NC3=O)o2)cc1	ABHD5 PLIN5 PPI 25.2 | ABHD5 PLIN5 conf 91.2 | HNF4 split-luc 95.2
NCCc1ccc(OCc2ccccc2)c(OCc2ccccc2)c1	MITF TRPM1 inh 98.1, ABHD5 PLIN5 PPI 27.7, Peg3 promoter 106.6 | ABHD5 PLIN5 conf inactive | HNF4 split-luc inactive
COCCNC(=O)c1c(N)n(Cc2ccco2)c2nc3ccccc3nc12	none
COc1ccc(-c2ccc3c(c2)CN(c2cccc(Cl)c2)Cc2cnnn2-3)cc1	none (no result: MITF TRPM1 inh)
C=CCN1CCC2(C)c3cc(O)ccc3CC1C2C (configuration not stated)	none
CCOc1cccc(N2C(=O)CC(=O)NC2=O)c1	none
COCc1cc(OC(=O)N(C)C)nc(-c2ccccc2)n1	none
Cn1cc(C=O)c2nccnc21	none (no result: MITF TRPM1 inh)
Cc1ccc(NC(=O)[C@@H](NC(=O)N2C[C@H]3C[C@@H](C2)c2cccc(=O)n2C3)C(C)C)cc1	none
CC1=C2[C@@H]3OC(=O)[C@H](C)C3CC[C@@]2(C)C=CC1=O (some centres not stated)	none
COC(=O)C[C@]1(C(=O)OC)CN(C#N)N(c2ccc(Cl)cc2)C12c1ccccc1-c1ccccc12	MITF TRPM1 inh 95.9, CF NFkB inh 88.2, HIF-2a block 85.4, KKLEB tox -96.5, ABHD5 PLIN5 PPI 78.3, Peg3 promoter 102.9 | ABHD5 PLIN5 conf 97.6 | HNF4 split-luc 97.0
COc1ccc(CNC(=O)C(NC(C)=O)C(C)C)cc1OC (configuration not stated)	none
COc1ccc(-n2nnnc2C(c2ccnc3ccccc23)N2CCC(n3c(=O)[nH]c4ccccc43)CC2)cc1 (configuration not stated)	none (no result: MITF TRPM1 inh)
COc1ccccc1N1C(=O)CC(=O)NC1=O	ABHD5 PLIN5 PPI 26.7 | ABHD5 PLIN5 conf inactive | HNF4 split-luc 35.8
C=CCNC(=O)c1c(N)n(Cc2ccco2)c2nc3ccccc3nc12	ABHD5 PLIN5 PPI 36.0 | ABHD5 PLIN5 conf 50.3 | HNF4 split-luc 65.9
CCOc1ccc(N2C(=O)NC(=O)/C(=C\c3ccccc3[N+](=O)[O-])C2=O)cc1	ABHD5 PLIN5 PPI 28.0 | ABHD5 PLIN5 conf 87.0 | HNF4 split-luc 84.9
O=c1[nH]sc2cc(F)ccc12	ABHD5 PLIN5 PPI 80.7 | ABHD5 PLIN5 conf 39.7 | HNF4 split-luc 112.7
CCc1ccc(N2C(=O)CC(=O)NC2=O)cc1	ABHD5 PLIN5 PPI 23.8 | ABHD5 PLIN5 conf inactive | HNF4 split-luc 15.5
Cc1cc(C(=O)OC(C)C(=O)Nc2ccccc2)c(C)n1C1CC1 (configuration not stated)	none (no result: MITF TRPM1 inh)
COc1ccc(-n2nc(C(=O)NCC(=O)N3CCC4(CC3)OCCO4)c3ccccc3c2=O)c(OC)c1	none
O=C(O)CCn1cc(C=C2C(=O)NC(=O)NC2=O)c(-c2ccc(Br)cc2)n1	ABHD5 PLIN5 PPI 24.5 | ABHD5 PLIN5 conf 68.8 | HNF4 split-luc 70.5
Cc1cccc(N2C(=O)NC(=O)/C(=C/c3cc4c(cc3[N+](=O)[O-])OCO4)C2=O)c1	none
COc1cc(CNCCc2c[nH]c3ccccc23)cc(OC)c1	none
CCCCc1ccc(NC2=NCCCS2)cc1	none
COc1ccccc1-n1c(O)c(/C=N/N2CCCCC2)c(=O)n(-c2ccccc2OC)c1=S	none
